Assay results published in PubChem BioAssay AID485314 (National Center for Advancing Translational Sciences (NCATS), 2010).
In all, about 340,000 compounds went through this assay and about 4,500 (1.3%) were called active. Not shown: some 5% with an inconclusive outcome. Calls follow the shape of the dose curve; as a rule, active = well fitted inhibition curve with a large enough effect; inconclusive = small, poorly fitted or top-dose-only effect, or another doubt; inactive = no such curve, though single readings can be large or run the other way. What follows is part of a selection rich in actives, with near analogues and random picks from the rest.

Target: DNA polymerase beta (Homo sapiens) (UniProt P06746)
Test: qHTS Assay for Inhibitors of DNA Polymerase Beta
Conditions: Pol beta primer extension/strand displacement, fluorescence kinetic; series mostly up to 114 µM; activity change, negative = inhibition: at the top concentration
Text: The base excision repair system in human cells is a target for therapeutic modulation of the response to irradiation treatment and DNA-damaging drugs. A key enzyme in this system is the bi-functional DNA polymerase known as DNA polymerase Beta (Pol Beta). The following is a homogeneous kinetic assay to study the primer extension and strand-displacement reaction catalyzed by pol beta.
A stepwise description of the 1536-well assay is shown in next Table. Three microliters of reagents (buffer in column 3 and 4 as negative control and 10 nM Pol beta in columns 1, 2, and 5-48) was dispensed into 1,536-well black solid-bottomed plate. Compounds (23 nL) were transferred via Kalypsys pin tool equipped with 1536-pin array (10 nL slotted pins, V&P Scientific, San Diego, CA). The plates were incubated for 15 min at room temperature, and 1 uL substrate (50 nM final concentration) were added to start the reaction and immediately read at 0 min read on Viewlux reader. The plate were further incubated for 10 min at room temperature, and then read on Viewlux again. Throughout the screen, reagent bottle and all liquid lines were chilled and made light-tight to minimize reagent degradation. All screening operations were performed on a fully integrated robotic system (Kalypsys, San Diego, CA) containing one RX-130 and two RX-90 anthropomorphic robotic arms (Staubli, Duncan, SC). Library plates were screened starting from the lowest and proceeding to the highest concentration, and a double-dipping step of the highest concentration was required to access higher concentrations of compounds. Vehicle-only plates, with DMSO being pin-transferred to the entire column 5-48 compound area, were inserted uniformly at the beginning and the end of each library in order to monitor for and record any shifts in the background, which can be affected by reagent dispensers or loss in enzyme activity overtime. Screening data were corrected, normalized, and concentration-effect relationships were derived by using publicly-available curve fitting algorithms developed in-house (http://ncgc.nih.gov/pub/openhts). A four parameter Hill equation was fitted to the concentration-response data by minimizing the residual error between the modeled and observed responses.
% is scaled to controls: 0 for no effect and ±100 for the full control effect; potency is read from the fitted curve at half-maximal effect.

Activity change, negative = inhibition, inactive:
COc1ccc(S(=O)(=O)NCC(c2ccc(N(C)C)cc2)N2CCc3ccccc32)cc1OC (stereo not drawn) 0.31%
Cc1nn(-c2ccccc2)c(-n2cccc2)c1C(=O)O -15.2%
Cc1cc(C)n2nc(SCC(=O)NC(=O)NCc3ccco3)nc2n1 -25.1%
Cc1ccc(-c2cnc(NCc3ccc(C(C)C)cc3)n2C)cc1 4%
Cc1cccc(N2CCN(C(=O)CCSCc3ccccc3F)CC2)c1C -1.73%
CCOC(=O)c1c(C)[nH]c(CCC(=O)NCCCN2CCN(c3cccc(Cl)c3)CC2)c1C -26.9%
CCc1nnc(NC(=O)c2sc3nc(C)cc(COC)c3c2N)s1 -0.594%
CC(C)(C)c1ccc(S(=O)(=O)Nc2ccc(O)c(Sc3nc4ccccc4s3)c2)cc1 -0.511%
COc1ccc(/C=N/NC(=O)c2ccc3c(c2)OCCO3)c(OC)c1 -7.82%
O=C(Nc1ccccc1)/C(=C\c1ccco1)NC(=O)c1ccco1 -1.05%
COc1ccc(-c2c(C)c3ccc(O)c(CN4CCN(C)CC4)c3oc2=O)cc1OC 27.4%
COc1ccc(NC(=O)CCCN2C(=O)CCn3nc(-c4cn(C)c5ccccc45)cc32)cc1OC 4.33%
Cc1ccc(N2CC(C(=O)Nc3ccc(S(=O)(=O)N4CCCC4)cc3)CC2=O)cc1C (stereo not drawn) 1.24%
CC(=O)c1ccc(S(=O)(=O)N2CCC3(CC2)OCCO3)cc1 8.96%
COc1cccc(NC(=O)C(=O)NCC(c2ccc3c(c2)OCO3)N2CCN(C)CC2)c1 (stereo not drawn) -9.86%
Cc1ccc(-c2cnc(C3CC3)o2)cc1S(=O)(=O)Nc1cccc(C)c1C -2.43%
CCN(Cc1ccccc1)S(=O)(=O)c1ccc2c(c1)CCCN2C(C)=O 31.7%
CCOC(=O)c1ccc(S(=O)(=O)N(CCO)Cc2cc3cc(OC)c(OC)cc3[nH]c2=O)cc1 0.18%
Cc1ccc(C)c(Oc2c(C(F)(F)F)oc3c(CN4CCN(C)CC4)c(O)ccc3c2=O)c1 -17.9%
Cn1ccc2cc(S(=O)(=O)N3CCCC(C(=O)NCc4ccccc4F)C3)ccc21 (stereo not drawn) 9.68%
Cc1ccn2c(Nc3ccc4c(c3)OCCO4)c(-c3ccc(C)s3)nc2c1 24.2%
Cc1nn(-c2ccc(F)cc2)c(-n2cccc2)c1C(=O)N1CCN(c2ccccc2)CC1 -8.92%
COc1cc2ccccc2cc1C(=O)Nc1cccc(-c2nc3ccccc3o2)c1 1.22%
COc1cccc(NC(=O)CSC2=Nc3ccccc3C3=NC(CC(=O)NC4CCCCC4)C(=O)N23)c1 (stereo not drawn) 28.4%
O=C(CN1CCSc2ccccc21)N1CCN(c2ccccc2)CC1 2.05%
COc1ccc(-c2nc3ccc(C(=O)NCc4ccc(C)cc4)cc3nc2-c2ccc(OC)cc2)cc1 -29.7%
Cc1ccc(CCNC(=O)c2nnc(Cc3cccc(F)c3)o2)cc1 1.44%
CC(C)C(=O)Nc1nc2c(s1)CC(C(C)(C)C)CC2 (stereo not drawn) -15.1%
CCC(=O)N1CCc2cc(S(=O)(=O)NC(C(=O)Nc3ccc(C(C)=O)cc3)C(C)C)ccc21 (stereo not drawn) 41.1%
CCCn1c2ccccc2c2cnn(CC(=O)N3CCCC(C(=O)OCC)C3)c(=O)c21 (stereo not drawn) -3.43%
O=c1c2ccccc2c(-c2ccc(Br)cc2)nn1Cc1ccccc1 1.64%
O=C(N/N=C/c1ccco1)c1csc2c1CCCC2 6.62%
CC(=O)Nc1ccc(NC(=O)CCCc2nc(-c3ccc(C(C)(C)C)cc3)no2)cc1 28.3%
O=c1[nH]n2c(-c3ccccc3)nc(O)c2c2ccccc12 34.8%
O=C(NCc1ccccc1Cl)C1=Cc2cc(Br)ccc2OC1 1.78%
Cc1ccc(Nc2c(-c3ccc(Cl)cc3)nc3sccn23)c(C)c1 3.67%
Cc1ccc(CNC(=O)CCc2c(C)nn(-c3ccc(N4CCCC4)nn3)c2C)cc1 2.86%
COc1ccc(/C=C/c2nc(C#N)c(NCc3ccc(F)cc3)o2)cc1OC -25.4%

Potency, active:
Cc1ccc(-n2nc(C)c(C(=O)O)c2-n2cccc2)cc1 12.6 µM
C1=C(N2CCOCC2)/C(=C/c2nc3ccccc3[nH]2)CC1 20 µM
Cc1nnc(SCC2=C(C(=O)O)N3C(=O)C(NC(=O)Cn4nc(C)c(Cl)c4C)C3SC2)s1 (stereo not drawn) 39.8 µM
Cc1ccccc1N1CC(C(=O)Nc2nnc(SCCC3OCCO3)s2)CC1=O (stereo not drawn) 14.1 µM
O=C(CSC1=Nc2ccccc2C2=NC(CC(=O)NCc3ccco3)C(=O)N12)NCc1ccco1 (stereo not drawn) 39.8 µM
Cc1nc2ccc(C(=O)N/N=C/c3ccc(O)cc3)cc2[nH]1 17.8 µM
Cc1cc(=O)n2[nH]c(-c3sccc3-n3c(C)ccc3C)cc2n1 44.7 µM
COc1cc(/C=C2/SC(=S)N(Cc3ccccc3)C2=O)cc(OC)c1O 14.1 µM
CC(=O)NC1C(Oc2ccc(C=O)cc2)OC(COC(C)=O)C(OC(C)=O)C1OC(C)=O (stereo not drawn) 39.8 µM
CCOC(=O)c1cc(Sc2ccccc2N)cc(C(=O)OCC)n1 25.1 µM
